In the library only some 12% were active in any assay of this set; here they are far more common.
FMDV antiviral: foot and mouth disease virus antiviral activity | actives 1.2% (n = 410,000) | Potency, µM (top dose mostly 57.9 µM), most hits filed as inhibitors | AID 1159524 | FMDV antiviral cell-based qHTS; calls by dose curve; tested in HEK293T cells; note: read-out not given here; nearly all actives have a fitted effect of over 45% in size
Sm TGR block: inhibitors of Schistosoma mansoni thioredoxin glutathione reductase; Q962Y6; purified TGR, DTNB reduction, TNB absorbance 405 nm; Potency, µM (highest dose often 114 µM), most hits filed as inhibitors; actives 3% (n = 360,000); active = well fitted inhibition curve with a large enough effect; inconclusive = small, poorly fitted or top-dose-only effect; inactive = no such curve, though single readings can be large or run the other way; note: nearly all actives have a fitted effect of over 60% in size
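TGR 20 nM + NADPH 100 uM (dispensed conc.), cpd preinc 15 min RT; start with NADPH (500 uM addition) then DTNB (15 mM addition). Kinetic TNB absorbance, 405 nm filter. Four-parameter Hill fit across titration.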
Shiga toxin inh: blocks Shiga toxin action in Vero cells; Vero cells, Shiga toxin protein synthesis inhibition reporter; inhibition, % at 38.7 µM; actives 9.2% (n = 290,000); in the data active = inhibition mostly above about 28%, no sharp cut-off; inactive = mostly below about 43%
CHX counter: counter-screen for Shiga toxin inhibitors: cycloheximide protein synthesis inhibition | max response, % | actives 12% (n = 300,000) | cell reporter, cycloheximide protein synthesis inhibition counterscreen; in the data active = max response mostly above about 13%, no sharp cut-off; inactive = mostly below about 14%; note: read at 38.3 µM for the half of the compounds with a filed dose
Large screens that a line does not name were inactive.

COCC(=O)N1CCC2(CCCN(c3cccc(-c4ccccc4)c3)C2)CC1	none (no result: Sm TGR block, Shiga toxin inh, CHX counter)
CCOc1ccc(-c2nc(CCl)cs2)cc1	Shiga toxin inh 153, CHX counter 34
Cc1ccc(-c2cc(C(=O)OCC(=O)N(C)C3CCS(=O)(=O)C3)c3ccccc3n2)o1 (stereo not given)	Sm TGR block 14µM
COc1ccc2c(c1)CCc1c(C(=O)NCC(C)C)noc1-2	Shiga toxin inh 178, CHX counter 39
COCC(=O)NCCc1nc(-c2ccccc2)cs1	none
O=C(Nc1cc(Cl)cc(Cl)c1)c1ccc(F)c(S(=O)(=O)N2CCc3ccccc32)c1	FMDV antiviral inconclusive (no result: Shiga toxin inh, CHX counter)
COC(=O)c1ccc2c(=O)n(CCc3ccc(S(N)(=O)=O)cc3)c(SCC(=O)C(C)(C)C)nc2c1	none (no result: Shiga toxin inh, CHX counter)
OC(C#Cc1ccccn1)c1cccs1 (stereo not given)	Sm TGR block 1.4µM, Shiga toxin inh 48, CHX counter 51
COc1ccc2oc(=O)c(C(=O)NC(C)c3ccccc3)cc2c1 (stereo not given)	CHX counter 18
COc1ccc(-c2cc(C(=O)Nc3cc(Br)ccc3O)no2)cc1	CHX counter 23
Cc1cc(C)c(NC(=O)/C(=C/c2ccco2)c2ccccc2)c(C)c1	Sm TGR block 25µM
Cn1cc(S(=O)(=O)N2CCCCC2)cc1C(=O)N1CCN(c2ccccc2F)CC1	none (no result: Shiga toxin inh, CHX counter)
CSc1n[nH]c(-c2ccc(C(F)(F)F)cc2)n1	Shiga toxin inh 107, CHX counter 41
COc1cc(Cl)c(C)cc1NC(=O)c1cc(S(=O)(=O)N2CCCC2)ccc1F	none (no result: Shiga toxin inh, CHX counter)
CC(=O)N1CCC2(CC1)CCN(c1ccccn1)CC2	none (no result: Sm TGR block, Shiga toxin inh, CHX counter)
Cc1nn(-c2ccccc2)c2c1cc1c(=O)[nH]c(=O)nc-1n2-c1cccc(Cl)c1	none (no result: Shiga toxin inh, CHX counter)
CCOC(=O)N1CCc2c(sc3c2c(=O)n(CCc2ccccc2)c(=O)n3Cc2ccc(C)cc2C)C1	none (no result: Shiga toxin inh, CHX counter)
Cc1cccc(C(=O)N(c2ccccn2)C(C)c2ccco2)c1 (stereo not given)	none
Oc1ccc(C2C=C(c3ccc(F)cc3)Nc3ncnn32)cc1 (stereo not given)	Sm TGR block 44.7µM
CCc1ccc(NC(=O)CSc2nc3ccsc3c(=O)n2C(C)CC)cc1 (stereo not given)	none (no result: Shiga toxin inh, CHX counter)
Cc1ccc(C)c(NC(=O)Cn2cc(S(=O)(=O)Cc3cccc(Cl)c3)c3ccccc32)c1	none (no result: Shiga toxin inh, CHX counter)
CC1CN(Cc2cccn2-c2cccnc2)Cc2cc(Cl)ccc2O1 (stereo not given)	none (no result: Sm TGR block, Shiga toxin inh, CHX counter)
O=C(CC(Nc1ccccc1)c1ccc(F)cc1)c1ccccc1 (stereo not given)	Shiga toxin inh 56, CHX counter 73
O=C1SC(SC(=Nc2ccccc2)Nc2ccccc2)C(=O)N1c1ccccc1 (stereo not given)	Shiga toxin inh 59.8, CHX counter 40.8
CC(=O)c1c(C)[nH]c(C(=O)Nc2ccc(Cl)cc2)c1C	Shiga toxin inh 62, CHX counter 41
COc1ccc(C2C3C=CCC(C)C3C(=O)N2Cc2ccccc2)cc1Cl (stereo not given)	none (no result: FMDV antiviral, Sm TGR block)
Cc1cccc2cc(CNCCCN3CCCC3=O)c(N3CCN4CCCC4C3)nc12 (stereo not given)	none (no result: Sm TGR block, Shiga toxin inh, CHX counter)
COc1ccc(/C=C/C(=O)c2c(C)cc(C)[nH]c2=O)c2ccccc12	none
COc1ccc(CNC(=O)Cc2c(C)c3cc4c(C)coc4c(C)c3oc2=O)cc1OC	none (no result: Shiga toxin inh, CHX counter)
CCN(CC)c1ccc(/C=C/c2cc(-c3ccccc3)c3ccccc3n2)cc1	CHX counter 16
O=C(NCCCN1CCOCC1)c1ccc(S(=O)(=O)N2CCOCC2)cc1	CHX counter 25.9 (no result: FMDV antiviral)
COc1ccc(S(=O)(=O)N/N=C/c2ccc(OCCN3CCOCC3)c(OC)c2)cc1	CHX counter 20
O=C(CN(c1cccc(C(F)(F)F)c1)S(=O)(=O)c1ccc(Cl)c([N+](=O)[O-])c1)NCc1ccccc1Cl	FMDV antiviral 40µM
O=C(COc1ccccc1F)N/N=C1\CCCc2ccccc21	Shiga toxin inh 78.6, CHX counter 34.6
C[C@@H]1C[C@H]2OC(=O)C3(CO3)[C@H]2[C@H](O)[C@]2(C)C(=O)C3OC3[C@@H]12 (stereo not given in full)	Shiga toxin inh 40, CHX counter 21 (no result: FMDV antiviral)
CCOC(=O)c1cc(-c2ccccc2)n(CCC(=O)Nc2ccc(Cl)c(C(F)(F)F)c2)c1C	FMDV antiviral 39.8µM (no result: Shiga toxin inh, CHX counter)
COc1ccc(CNC(=O)CN(C)S(=O)(=O)c2ccc(Br)s2)cc1	CHX counter 23
COc1cccc(/C=N/N2C(=O)NC3(CCCCC3)C2=O)c1O	CHX counter 37
O=C(NC(=S)NCC1CCCO1)c1ccc(Cl)cc1 (stereo not given)	Shiga toxin inh 41, CHX counter 29
CC(=O)c1c(C)[nH]c(C(=O)Nc2ccc(F)c(F)c2F)c1C	Shiga toxin inh 71

From PubChem BioAssay
